Here are results for 15 molecules from PubChem BioAssay.

Assay [1] has as its target Cell division control protein 42 homolog (Homo sapiens) (UniProt P60953). Kind of assay: activated mutant Cdc42 GTP-binding inhibitors, dose response, biochemical, multiplex bead flow cytometry, Bodipy-FL-GTP (AID 1333;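 active means fitted half-maximal concentration within the tested dose range, moderate curve steepness, a statistically real signal drop, and little compound fluorescence or tag-binding interference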). (In general: Flow cytometry measures light scatter and fluorescence of single cells or particles in a stream.)
The target is the same in assay [2]. Kind of assay: wildtype Cdc42 GTP-binding inhibitors, dose response, biochemical, multiplex bead flow cytometry, Bodipy-FL-GTP (AID 1334). The settings on record: bead-based flow cytometry, Bodipy-FL-GTP binding to GST-Cdc42; at 100 µM (top of the series) unless noted.
In assay [3] the target is GTPase HRas (Homo sapiens) (UniProt P01112). As to the kind of experiment: inhibitors of GTP binding to wildtype Ras, dose response, biochemical, multiplex bead flow cytometry (AID 1335;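 active means fitted half-maximal concentration within 10 nM to 100 µM, steepness 0.5 to 2, significant signal drop, low assay interference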). The settings on record: bead-based flow cytometry, Bodipy-GTP binding to GST-Ras; at 100 µM (top of the series) unless noted.
Assay [4] has as its system Ras-related protein Rab-7a (dog), GTP binding. As to the kind of experiment: Rab7 GTP binding inhibitors, potency, dose response, biochemical, wildtype, multiplex bead flow cytometry (AID 1336; call rule not given here).
In assay [5] the target is Ras-related C3 botulinum toxin substrate 1 (Homo sapiens) (UniProt P63000). As to the kind of experiment: wildtype Rac1 GTP binding inhibitors, dose response, biochemical, multiplex bead flow cytometry (AID 1340;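 active means dose curve with midpoint inside tested range, moderate steepness, plateau gap beyond fit error, low compound glow and bead-link interference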). The settings on record: GST-Rac1 beads, Bodipy-FL-GTP binding; at 100 µM (top of the series) unless noted.
The target of assay [6] is GTPase HRas (Homo sapiens) (UniProt P01112). As to the kind of experiment: activated Ras mutant GTP binding inhibitors, dose response, biochemical, multiplex bead flow cytometry (AID 1341;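 active means dose-response curve with midpoint inside the tested range, moderate steepness, significant amplitude and little compound fluorescence or bead-attachment interference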;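 further: GST-tagged constitutively activated Ras mutant immobilized on beads and multiplexed with other GTPases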).

For part of these data: Entries with a potency or affinity are not part of this list. Active and inactive are the calls of the source.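 How the source made its calls, unless noted: active means fitted half-maximal concentration within the tested range, moderate curve steepness, significant signal drop, and little compound fluorescence or bead-linkage interference; inactive means the rest.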

Cell division control protein 42 homolog (Homo sapiens), sequence (P60953 whole entry, looked up): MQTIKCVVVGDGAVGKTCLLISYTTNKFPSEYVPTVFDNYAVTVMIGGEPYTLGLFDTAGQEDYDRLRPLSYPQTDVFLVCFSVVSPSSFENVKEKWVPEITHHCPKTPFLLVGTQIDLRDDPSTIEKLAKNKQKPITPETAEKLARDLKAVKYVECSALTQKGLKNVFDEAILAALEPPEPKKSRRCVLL
GTPase HRas (Homo sapiens), sequence (P01112 whole entry, looked up): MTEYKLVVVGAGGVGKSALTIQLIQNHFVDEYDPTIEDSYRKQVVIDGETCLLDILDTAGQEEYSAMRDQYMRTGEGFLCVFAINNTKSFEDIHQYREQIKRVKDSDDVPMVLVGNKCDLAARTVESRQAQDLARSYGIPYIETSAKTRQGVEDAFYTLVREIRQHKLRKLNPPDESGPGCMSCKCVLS

For `O=C(O)COc1ccccc1/C=N/Nc1ccc(S(=O)(=O)Nc2ccc(Cl)cc2)cc1[N+](=O)[O-]`, the molecule was classed as inactive in assay [1], in assay [4] and in assay [6]. Also, in assay [2], the fluorescence, percent of control (lower = inhibition) worked out at 28.1%. The molecule also returned a GTP binding, percent of control in assay [3] of 79.9%. The molecule further came in with a GTP binding signal, raw median fluorescence (lower = inhibition) (MCF (arbitrary fluorescence units)) in assay [5] of 174.

On to `CCOC(=O)CCCCC(=O)c1[nH]c(=O)[nH]c1CSc1nnc2c3cc(Br)ccc3n(C)c2n1`, for which the molecule was classed as inactive in assay [1], in assay [4] and in assay [6]. The fluorescence, percent of control (lower = inhibition) in assay [2] was 34.4%. The molecule also registered a GTP binding, percent of control in assay [3] of 80.3%. In addition, the GTP binding signal, raw median fluorescence (lower = inhibition) (MCF (arbitrary fluorescence units)) in assay [5] was 167.

For the molecule `COc1cc2c3nnc(-c4ccc(F)cc4)c-3cn(Cc3cccc(F)c3)c2cc1OC`, the call in assay [1], in assay [4] and in assay [6] was inactive. The same molecule had a fluorescence, percent of control (lower = inhibition) in assay [2] of 38.2%. Also, the GTP binding, percent of control in assay [3] was determined as 86.4%. Also, the GTP binding signal, raw median fluorescence (lower = inhibition) (MCF (arbitrary fluorescence units)) in assay [5] was 293.

Regarding `Cc1c(NC(=O)CCN2C(=O)c3ccccc3C2=O)c(=O)n(-c2ccccc2)n1C`, the result in assay [1], in assay [4] and in assay [6] was inactive. The molecule also came in with a fluorescence, percent of control (lower = inhibition) in assay [2] of 42.1%. Further, in assay [3], the GTP binding, percent of control came out at 90.3%. The GTP binding signal, raw median fluorescence (lower = inhibition) (MCF (arbitrary fluorescence units)) in assay [5] stood at 322.

Consider `Cc1ccc(-c2ccc(/C=C3\SC(N4CCOCC4)=NC3=O)o2)cc1`, for which the molecule was classed as inactive in assay [1], in assay [4] and in assay [6]. In assay [2], this molecule gave a fluorescence, percent of control (lower = inhibition) of 31.4%. This molecule also gave a GTP binding, percent of control in assay [3] of 71.6%. The GTP binding signal, raw median fluorescence (lower = inhibition) (MCF (arbitrary fluorescence units)) in assay [5] is 195.

For the molecule `COc1cc2[nH]c(=S)nc(NCc3ccccn3)c2cc1OC`, the result in assay [1], in assay [4] and in assay [6] was inactive. The molecule further showed a fluorescence, percent of control (lower = inhibition) in assay [2] of 31.9%. In assay [3], this molecule gave a GTP binding, percent of control of 71.7%. For the same molecule, in assay [5], the GTP binding signal, raw median fluorescence (lower = inhibition) (MCF (arbitrary fluorescence units)) came out at 176.

With `Cc1ccc(-c2csc3nc4c5ccccc5c(NCCCN5CCOCC5)nn4c(=O)c23)cc1`, the result in assay [1], in assay [4] and in assay [6] was inactive. The molecule further yielded a fluorescence, percent of control (lower = inhibition) in assay [2] of 32%. In assay [3], this molecule had a GTP binding, percent of control of 68.7%. In assay [5], the GTP binding signal, raw median fluorescence (lower = inhibition) (MCF (arbitrary fluorescence units)) turned out to be 176.

In the case of `COCCN(C(=S)Nc1cc(C)ccc1C)C(C)c1cccnc1` (stereo not given), the call in assay [1], in assay [4] and in assay [6] was inactive. In assay [2], this molecule showed a fluorescence, percent of control (lower = inhibition) of 52.6%. Further, the GTP binding, percent of control in assay [3] is 63.7%. In assay [5], this molecule came in with a GTP binding signal, raw median fluorescence (lower = inhibition) (MCF (arbitrary fluorescence units)) of 212.

Regarding `O=S(=O)(Nc1cccc(-c2cn3cccnc3n2)c1)c1ccccc1`, the call in assay [1], in assay [4] and in assay [6] was inactive. The molecule further displayed a fluorescence, percent of control (lower = inhibition) in assay [2] of 34.9%. In assay [3], this molecule yielded a GTP binding, percent of control of 48.7%. In addition, in assay [5], the GTP binding signal, raw median fluorescence (lower = inhibition) (MCF (arbitrary fluorescence units)) was determined as 114.

Take `Cc1cc(NC(=O)c2cccc(C(=O)Nc3cc(C)on3)n2)no1`: the outcome in assay [1], in assay [4] and in assay [6] was inactive. The molecule also displayed a fluorescence, percent of control (lower = inhibition) in assay [2] of 40%. Moreover, in assay [3], the GTP binding, percent of control turned out to be 86.3%. In assay [5], the GTP binding signal, raw median fluorescence (lower = inhibition) (MCF (arbitrary fluorescence units)) worked out at 296.

With `COc1ccc(-c2cc(C(F)(F)F)n3nc(C(=O)O)cc3n2)cc1OC`, the molecule was called inactive in assay [1], in assay [4] and in assay [6]. Moreover, the fluorescence, percent of control (lower = inhibition) in assay [2] amounted to 30.7%. This molecule also displayed a GTP binding, percent of control in assay [3] of 67.7%. The molecule further came in with a GTP binding signal, raw median fluorescence (lower = inhibition) (MCF (arbitrary fluorescence units)) in assay [5] of 140.

For the molecule `Nc1[nH]n2c(=O)c3c(nc2c1N=Nc1ccc(Cl)cc1)CCCC3`, the call in assay [1], in assay [4] and in assay [6] was inactive. Besides, the fluorescence, percent of control (lower = inhibition) in assay [2] is 61.6%. In assay [3], this molecule showed a GTP binding, percent of control of 49.2%. The GTP binding signal, raw median fluorescence (lower = inhibition) (MCF (arbitrary fluorescence units)) in assay [5] was determined as 188.

In the case of `Cc1cc(=O)[nH]c2c(N=Nc3ccc(O)cc3)c(N)nn12`, the call in assay [1], in assay [4] and in assay [6] was inactive. In assay [2], this molecule showed a fluorescence, percent of control (lower = inhibition) of 31.3%. This molecule also displayed a GTP binding, percent of control in assay [3] of 69.7%. The molecule also gave a GTP binding signal, raw median fluorescence (lower = inhibition) (MCF (arbitrary fluorescence units)) in assay [5] of 161.

On to `Cc1nc(Nc2ccc(C(=O)O)cc2)nc(Nc2ccc(C(=O)O)cc2)c1[N+](=O)[O-]`, for which the molecule was called inactive in assay [1], in assay [4] and in assay [6]. This molecule showed a fluorescence, percent of control (lower = inhibition) in assay [2] of 28.7%. Also, the GTP binding, percent of control in assay [3] came out at 64.9%. In addition, the GTP binding signal, raw median fluorescence (lower = inhibition) (MCF (arbitrary fluorescence units)) in assay [5] turned out to be 111.

With `N#C/C(=C/c1ccc(O)c([N+](=O)[O-])c1)C(=O)Nc1ccccc1`, the outcome in assay [1], in assay [4] and in assay [6] was inactive. The molecule further displayed a fluorescence, percent of control (lower = inhibition) in assay [2] of 31.5%. Besides, in assay [3], the GTP binding, percent of control was determined as 77.4%. For the same molecule, the GTP binding signal, raw median fluorescence (lower = inhibition) (MCF (arbitrary fluorescence units)) in assay [5] turned out to be 193.
